High-throughput results from PubChem.
ELG1 repair inh = qHTS screen for small molecules that inhibit ELG1-dependent DNA repair in human embryonic kidney (HEK293T) cells expressing luciferase-tagged ELG1; HEK293T ELG1-luciferase reporter, luminescence, 16 h; DNA damage induced by 5-fluorouridine; Potency, µM (titrated, usually from 46.1 µM), for inactives: at the top dose activity change, negative = inhibition, usual class: inhibitors; 330,000 tested, 2.3% active; note: potency is the fitted concentration of half-maximal effect; nearly all actives have a fitted effect of over 55% in size
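Reporter activity after DNA damage by 5-fluorouridine is monitored. Compound-treated cells incubate 16 hr at 37 °C, then ONE-Glo is added for 30 min before luminescence reading.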
IL-1B inflam inh = qHTS for Inhibitors of Inflammasome Signaling: IL-1-beta AlphaLISA Primary Screen. THP-1 LPS/ATP IL-1B secretion, AlphaLISA, 16 h; hits give low values. 360,000 tested, 4.7% active. activity change, % at 57.5 µM. AID 743279, 2014; in the data active = activity change below about -50%; inconclusive = mostly about -30% to -49%
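Secreted IL-1B measured by AlphaLISA bead assay after 16 h compound exposure of THP-1 cells; compounds (final up to 57.5 uM) added 1 h before LPS (250 ng/mL) and ATP (1.25 mM) stimulation; lower signal means less secretion.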
HT1080NT lethal = qHTS for induction of synthetic lethality in tumor cells producing 2HG: qHTS for the HT-1080-NT fibrosarcoma cell line; HT-1080-NT fibrosarcoma viability, CellTiter-Glo ATP luminescence, 48 h; AID 686970, 2013; Potency, µM (highest dose often 46.1 µM), without a hit: at the top dose activity, negative = less viability, actives largely listed as cytotoxic; 360,000 tested, 1.6% active;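 note: NT is the 2HG producing partner of a matched IDH1 knockdown line; potency is the fitted concentration of half-maximal effect; 0% = DMSO-treated cells and -100% = media-only wells without cells; nearly all actives have a fitted effect of over 55% in size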
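A 48-hour cytotoxicity screen used HT-1080-NT cells plated 2 hours before compound delivery. ATP-based CellTiter-Glo luminescence measured viability, normalized to DMSO and no-cell controls.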
HT1080 IDH1KD tx = qHTS for induction of synthetic lethality in tumor cells producing 2HG: qHTS for the HT-1080-IDH1KD cell line. 360,000 tested, 2% active. AID 686971, 2013. Potency, µM (top dose mostly 46.1 µM), inactives show top-dose activity, negative = toxicity, actives largely listed as cytotoxic. HT-1080 IDH1 knockdown viability, ATP luminescence, 48 h;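 note: potency is the fitted concentration of half-maximal effect; 0% = DMSO wells and -100% = cell-free medium wells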
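In this qHTS, HT-1080 cells depleted of IDH1 are exposed for 48 h at 37 °C to compound titrations. Toxicity is scored from CellTiter-Glo luminescence, with DMSO as full viability and medium alone as none.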
DT40 TDP1 CPT = qHTS for Inhibitors of human tyrosyl-DNA phosphodiesterase 1 (TDP1): qHTS in cells in presence of CPT; 420,000 tested, 12% active; chicken DT40 Tdp1-/-;hTDP1 cells + 20 nM CPT, ATP luminescence, 48 h; Potency, µM (top dose mostly 46.2 µM), for inactives: top-dose activity change, negative = growth inhibition, actives largely listed as inhibitors; note: potency is the fitted concentration of half-maximal effect; nearly all actives have a fitted effect of over 55% in size
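Chicken DT40 Tdp1-/- cells complemented with human TDP1, 400 cells/well, exposed to compounds plus 20 nM camptothecin for at least 48 h at 37 C; viability read as ATP content by CellTiter-Glo luminescence.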
TDP1 cell noCPT = qHTS for Inhibitors of human tyrosyl-DNA phosphodiesterase 1 (TDP1): qHTS in cells in absence of CPT; AID 686978, 2013; 420,000 tested, 15% active; Potency, µM (highest dose often 46.2 µM), inactives show at the highest dose activity change, negative = growth inhibition, hits mostly inhibitors; DT40 Tdp1-/- hTDP1 cells, no CPT, ATP luminescence, 48 h; note: potency is the fitted concentration of half-maximal effect; nearly all actives have a fitted effect of over 55% in size
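A cellular qHTS used chicken DT40 cells lacking endogenous Tdp1 but carrying stably transfected human TDP1. Compounds were applied without camptothecin, and cell growth kinetics were judged by ATP-dependent luminescence after ≥48 hr.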
Active calls of the source: *; ? = inconclusive; · = no result given. In the library only some 19% were active in any assay of this set; here they are far more common. Unless noted, calls come from the whole dose curve; as a rule, active = well fitted curve in the direction sought with a large enough effect; inconclusive = small, poorly fitted or top-dose-only effect, or another doubt; inactive = no such curve, though single readings can be large; an effect the other way counts as inactive or inconclusive. Unless noted, % is set by controls: 0 for no effect and ±100 for the full control effect.

SMILES | ELG1 repair inh | IL-1B inflam inh | HT1080NT lethal | HT1080 IDH1KD tx | DT40 TDP1 CPT | TDP1 cell noCPT
CCOc1cc(C2C(C(=O)OC)=C(C)NC3=C2C(=O)c2ccccc23)c(Br)cc1OC (stereo not given) | · | · | · | · | -30% | ?
Cc1ccc(C2=NN(C(=O)CSc3nccn3C)C(c3ccco3)C2)cc1 (stereo not given) | ? | ? | 18µM* | 15µM* | 21µM* | 21µM*
CN(C)S(=O)(=O)c1cccc(C(=O)Nc2ccc(C(=O)Nc3cccc(S(N)(=O)=O)c3)cc2)c1 | 13% | -7 | 0% | 1% | -18% | ?
CC(C)(C)NC(=O)C[C@H]1C[C@H](C(=O)N2CCCCC2)[C@@]2(C)c3[nH]c4cc(-c5ccco5)ccc4c3CCN2C1=O | ? | 1 | -21% | -17% | ? | 26µM*
O=C1NCCNC1c1ccccc1 (stereo not given) | · | 26 | 8% | 7% | -2% | 5%
Cc1cccc(N(C)S(=O)(=O)c2csc(C(N)=O)c2)c1 | 5% | 2 | -2% | 11% | 4% | 7%
O=C(COc1ccc(-c2nnc(N3CCCCC3)c3ccccc23)cc1)N1CCCCC1 | 15µM* | -17 | -23% | ? | ? | 16µM*
CC(=O)N1CCN(S(=O)(=O)c2cccc(C(=O)NCCC3=CCCCC3)c2)CC1 | 2% | -6 | ? | -7% | 2.9µM* | -19%
CN(C)CCNC(=O)c1cccc(NS(=O)(=O)c2ccc(Cl)c(Cl)c2)c1 | 8% | ? | -22% | -18% | -24% | 3%
CC(C)(C)N1C(=O)c2ccccc2NC(=O)C1C(=O)NCCOc1ccccc1 (stereo not given) | · | 18 | 9% | 29% | -5% | ?
Cc1cc(CN2CCCCC2C(=O)Nc2ccc(Oc3cccnc3)cc2)oc1C (stereo not given) | 7% | -3 | -1% | -3% | ? | ?
CCOc1ccccc1NC(=O)NCCCCc1ccccc1 | -1% | 13 | 4% | 13% | -1% | 2%
O=C(NCCNS(=O)(=O)c1ccccc1Cl)c1cc(OCC(F)(F)F)ccc1OCC(F)(F)F | 15µM* | 33 | -1% | -1% | -20% | ?
Fc1cccc(/C=N/Nc2ccc(Cl)nn2)c1 | ? | -13 | -16% | 0% | -20% | -11%
COc1ccc(Nc2cc(Nc3cc(OC)c(OC)c(OC)c3)ncn2)cc1 | -8% | -80* | -23% | -8% | 18µM* | 21µM*
Cc1ccc(N(CC(O)CN2CCOCC2)S(=O)(=O)c2ccc([N+](=O)[O-])cc2)cc1 (stereo not given) | 0% | -9 | -14% | -3% | 12% | -25%
COc1ccc2oc(C(=O)OCC(=O)N3CCC(C)CC3)c(C)c2c1 | 9% | -55* | -1% | -3% | ? | -16%
COc1c(N2CCN(C(=S)NC3CC4CCC3C4)C(C)C2)c(F)cc2c(=O)c(C(=O)O)cn(C3CC3)c12 (stereo not given) | ? | -12 | 7% | 16% | 23µM* | 23µM*
COc1cccc(-c2sc3ccc(OC)cc3c2-c2ccc(OCCN(C)C)cc2)c1 | ? | -62* | ? | ? | 23µM* | 16µM*
C=CCN(CC=C)C(=O)C(=O)c1cc(C)n(-c2ccc([N+](=O)[O-])cc2)c1C | -18% | 10 | -4% | -3% | ? | 15µM*
CCCNC(=O)COCc1cc(-c2ccc(F)cc2)on1 | · | · | · | · | -20% | ?
COCC1CCCN(C(=O)c2ccc3nc(Cc4cccc(Cl)c4)oc3c2)C1 (stereo not given) | ? | -11 | 3% | 1% | 26µM* | 15µM*
CCCC(=O)OC[C@@H](OC(=O)CCC)[C@@H](OC(=O)CCC)[C@H](Cn1c2nc(=O)[nH]c(=O)c-2nc2cc(C)c(C)cc21)OC(=O)CCC | · | · | · | · | 6.7µM* | 6µM*
CCC(NC(=O)CCc1c(C)c2cc3c(-c4ccccc4)coc3cc2oc1=O)C(=O)O (stereo not given) | 18% | 14 | 11% | 8% | -10% | 17%
COc1cc(-c2nc(Cn3nnc(C(=O)Nc4ccc(C)cc4C)c3C)c(C)o2)cc(OC)c1OC | · | · | · | · | ? | 21µM*
SMILES | ELG1 repair inh | IL-1B inflam inh | HT1080NT lethal | HT1080 IDH1KD tx | DT40 TDP1 CPT | TDP1 cell noCPT
CCN(CC(=O)NCc1ccc(Cl)cc1)C(=O)CSc1ccccc1F | 9% | 10 | -4% | 0% | -28% | ?
Cc1ccc(C(NC(=O)N2CCCCC2)=C(Cl)Cl)cc1F | ? | -71* | -5% | 0% | 13µM* | -34%
CCn1c(=O)c2cc(C(=O)NC3CCC(C)CC3)sc2c2ccccc21 (stereo not given) | · | · | · | · | 16µM* | -85%
COc1ccc(NCc2nnc(SCC(=O)c3ccc(OC)cc3)o2)cc1 | -19% | -5 | -1% | ? | ? | 16µM*
Cc1cc(Br)ccc1NC(=O)c1cn(C2CCCC2)c(=O)c2c1c1ccccc1n2C | · | · | · | · | -27% | ?
CN1CCN(C(=O)CN(C)S(=O)(=O)c2ccc3ccccc3c2)CC1 | 7% | -7 | 7% | 0% | 18% | -25%
CC(C)C1Cc2c(sc3ncnc(NN)c23)CO1 (stereo not given) | ? | 57 | -14% | -17% | 8.2µM* | 12µM*
Cc1ccc(-c2nnc(C3CCN(S(=O)(=O)c4ccc(C)c(C)c4)CC3)o2)cc1 | · | · | · | · | ? | 26µM*
COc1cc(SC)ccc1C(=O)OCc1nc2ccsc2c(=O)[nH]1 | ? | -4 | 0% | -1% | 8.2µM* | 9.2µM*
